The source of these data is PubChem BioAssay (NCI).

This is part of a sample that, as a whole, favours compounds with a hit. Of some 83,000 tested, about 20% had one in any assay.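 Compound tested at a single concentration for 48 hours in 96-well plates; a percent growth value below 10 was scored as active.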 A number with no mark means an inactive call. Activity calls are given as the source filed them.

Common to all, as to experiment: NCI-60 one-dose screen, 48 h (100 = growth as untreated, 0 = no growth, -100 = all killed)
What all share (details): 10 µM unless noted

Test [1] has as its system RPMI-8226 leukemia.
Test [2] has as its system OVCAR-8 ovarian.
Test [3] relates to OVCAR-5 ovarian.
The subject of test [4] is OVCAR-4 ovarian.
For test [5], the system named is SK-OV-3 ovarian.
The subject of test [6] is OVCAR-3 ovarian.
The test system of test [7] is HS 578T breast.
Test [8] relates to NCI/ADR-RES ovarian.
The test system of test [9] is T-47D breast.
Test [10] has as its system BT-549 breast.
In test [11] the test system is MDA-MB-435 melanoma.
For test [12], the system named is SW-620 colon.
Test [13] relates to MCF7 breast.
The test system of test [14] is HCT-116 colon.
In test [15] the test system is HCC-2998 colon.
Test [16] deals with KM12 colon.
Test [17] has as its system IGROV1 ovarian.

In the case of `CC(=O)C1CCC(C)=CC1=O` (centres undefined), the growth in [1] is 100%; in test [2], 100%; in test [3], 103%; in [4], 107%; in test [5], 100%; in [6], 108%. Also, the growth in test [7] is 122%; in test [8], 95.6%; in test [9], 90.2%; in [10], 93.3%; in test [11] it was 103%; in test [12] it was 103%. Also, the growth in test [13] was 88.4%; in test [14] it was 103%; in test [15] it was 103%; in [16], 110%.
As for `Cc1ccccc1C(=O)c1ccccc1C(=O)O`, the growth in test [1] is 102%; in [2], 107%; in test [3] it was 111%; in [4], 114%; in [5] it was 118%; in test [6] it was 107%. The growth in test [7] is 106%; in test [8], 108%; in [9] it was 107%; in test [10], 106%; in test [11], 105%; in test [12] it was 102%. Besides, the growth was 100% in [13], 103% in test [14], 105% in test [15] and 107% in test [16].
As for `COc1ccc(NC(=O)CSc2nc3ccccc3c(=O)n2Cc2cc(OC)c(OC)c(OC)c2)cc1`, the growth is 86% in test [1]; 91.9% in test [2]; 102% in test [3]; 82.8% in test [4]; 97% in [5]; 99% in [17]. The growth in [7] was 96.1%; in test [8] it was 84%; in test [9], 84%; in test [10] it was 89.1%; in test [11], 101%; in test [12] it was 104%. Moreover, the growth was 93.8% in test [13], 89.5% in test [14], 109% in [15] and 97.7% in [16].
For the molecule `COc1cc2c(cc1OC)C1(C)N(CC2)C(=O)OC1(C)C` (centres undefined), the growth was 105% in [1]; 98.4% in test [2]; 107% in [3]; 99.5% in test [4]; 107% in test [5]; 109% in [17]. In addition, the growth in [6] is 114%; in test [7] it was 98.1%; in test [8] it was 105%; in [9], 98.4%; in [11], 113%; in [12], 103%. Further, the growth was 91.3% in test [13], 104% in test [14], 102% in [15] and 112% in [16].
Consider `O=C(CCC(=O)OC1CCCC1)OC1CCCC1`, for which the growth in test [1] was 95.1%; in test [2], 91.6%; in [3] it was 98.7%; in test [4], 107%; in test [5], 110%; in test [17], 110%. For the same molecule, the growth is 102% in [6]; 105% in test [8]; 94.1% in test [9]; 99.9% in test [10]; 100% in test [11]; 103% in test [12]. In addition, the growth in [13] was 95.2%; in test [14] it was 109%; in test [15], 101%; in [16], 102%.
Consider `CCNCc1ccncc1`, for which the growth is 98.8% in [1]; 103% in test [2]; 112% in test [3]; 97.8% in test [4]; 94.7% in [5]; 111% in [17]. Further, the growth in test [6] is 110%; in test [7] it was 103%; in test [8] it was 106%; in [9], 96.9%; in test [11], 95.6%; in test [12], 100%. For the same molecule, the growth in [13] is 96.6%; in [14], 104%; in [15] it was 99.5%; in test [16], 106%.
Turning to `CCN1C(=O)N(CC)C2C1NN=c1s/c(=C\c3cccc(F)c3)c(=O)n12` (centres undefined), the growth was -0.526% (active) in test [1]; 21.2% in test [2]; 55.6% in [3]; 44.1% in [4]; 72.3% in test [5]; 29.9% in [17]. For the same molecule, the growth in test [6] is -2.21% (active); in test [7] it was 17.9%; in test [8], 5.73% (active); in test [10], 17.1%; in [11], -34.1% (active); in test [12], 28.5%. Besides, the growth in test [13] was 20%; in test [14] it was 6.81% (active); in test [15], 19.5%; in [16], 11.2%.
Turning to `Cc1ccc(S(=O)(=O)N2CCC(C(=O)Nc3ccc(F)cc3F)CC2)cc1`, the growth in test [1] is 86.5%; in [2], 97.8%; in [3] it was 98%; in [4] it was 83.7%; in test [5], 92.3%; in test [17], -38.5% (active). In addition, the growth is 91.6% in test [6]; -32.4% (active) in [7]; 95.4% in test [8]; 88.8% in test [9]; 96.9% in test [10]; 95% in test [11]. The growth is 103% in test [12], 93.2% in test [13], 101% in [14] and 109% in test [16].
Turning to `COc1ccc2c(c1)C(C)Cc1c(N(C)C)ncnc1N2C` (centres undefined), the growth in test [1] is 30.8%; in [2], 40.8%; in test [3], 73.2%; in [4], 62.4%; in test [5] it was 30%; in test [17], 54.4%. In addition, the growth was 10.3% in test [6]; 13.3% in [7]; 36.2% in test [8]; 34.7% in test [9]; 17.7% in test [10]; -5.79% (active) in test [11]. For the same molecule, the growth in [12] was 21.4%; in test [14], 23.7%; in [15] it was 74.6%; in [16], 23.6%.
